Compound activity from PubChem.
This is a sample that favours compounds with a hit; in the whole collection about 4.8% have one here.
ssDAF-12 act – S. stercoralis DAF-12 nuclear receptor activators, primary screen, cell-based, luminescence, HEK293, GRIP1 co-expression, lit1-tk-luc. Nuclear hormone receptor DAF-12 (Strongyloides stercoralis). activation, % at 6.8 µM. AID 652126, 2013. 370,000 tested, 1% active. HEK293 ssDAF-12/GRIP1 lit1-tk-luc reporter; % of 3 µM dafachronic acid response;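 active means activation above the mean over all tested compounds plus 3 SD, cut at about 0.9% in these data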;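 further: 0% = DMSO-only wells and 100% = 3 µM delta7-dafachronic acid wells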
DAX1 inh-1 – DAX1 (NR0B1) inhibitors on StAR promoter, primary screen, cell-based, luminescence, SF-1 (NR5A1), full-length DAX-1; HEK293T StAR-luciferase reporter, SF-1/DAX-1 repression relief; inhibition, % at 6.8 µM; 370,000 tested, 1.1% active;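 active means inhibition above the mean over all tested compounds plus 3 SD, cut at about 3.6% in these data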;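 further: 0% = DAX-1 cells with DMSO and 100% = cells lacking DAX-1 with DMSO; higher inhibition means more luminescence from relief of DAX-1 repression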
hgDAF12 agonist – H. glycines DAF-12 receptor agonists, primary screen, cell-based, luminescence, HEK293, GAL4 fusion, UAS-luciferase; 370,000 tested, 1.8% active; HEK293 GAL4-hgDAF12 UAS-luciferase reporter, agonist luminescence; normalized to butyrate control; activation, % at 6.8 µM; Nuclear hormone receptor DAF-12 (Heterodera glycines), GAL4 fusion; AID 687014, 2013;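 active means activation above a cutoff set at the mean of all screened compounds plus 3 SD, cut at about 10% in these data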;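 further: 0% = DMSO wells and 100% = sodium butyrate wells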
SMARCA2 activ – SMARCA2 (BRM) function activators, primary screen, cell-based, luminescence, high throughput | MG213 cells, MMTV-luciferase reporter, dexamethasone, overnight | 370,000 tested, 1% active | activation, % at 9.1 µM; in the data active means activation above about 7.8%;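 further: 0% = vehicle wells and 100% = reference activator wells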
DAX1 inh-2 – DAX1 (NR0B1) inhibitors, primary screen, cell-based, HEK293, Gal4-DAX1, luciferase luminescence; 340,000 tested, 0.99% active; Nuclear receptor subfamily 0 group B member 1 (Homo sapiens), P51843; inhibition, % at 6.75 µM; HEK293 Gal4-DAX1 luciferase reporter;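 active means inhibition above the mean over all tested compounds plus 3 SD, cut at about 4.2% in these data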;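 further: 0% = DAX1-transfected cells with DMSO and 100% = empty-vector control cells with DMSO; inhibition shows as a rise in luminescence from relieved DAX1 repression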
Target sequence (P51843 207-470 limits assumed): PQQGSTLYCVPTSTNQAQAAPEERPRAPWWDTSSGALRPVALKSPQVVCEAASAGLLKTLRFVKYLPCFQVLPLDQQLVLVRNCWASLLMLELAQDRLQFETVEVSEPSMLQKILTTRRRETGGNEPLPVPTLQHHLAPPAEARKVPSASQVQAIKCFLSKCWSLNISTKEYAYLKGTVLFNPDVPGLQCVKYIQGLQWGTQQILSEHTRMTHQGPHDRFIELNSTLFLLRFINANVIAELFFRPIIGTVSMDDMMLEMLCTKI
hcDAF12 agonist – H. contortus DAF-12 nuclear receptor activators, primary screen, cell-based, luminescence, HEK293, lit1-tk-luc reporter; HEK293 hcDAF-12 lit1-tk-luc reporter; 0% DMSO, 100% Δ7-dafachronic acid; activation, % at 6.8 µM; 370,000 tested, 1.4% active; AID 652067, 2013;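 active means activation above the mean of all tested compounds plus 3 SD, cut at about 5.5% in these data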;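 further: 100% = response to 3 µM Δ7-dafachronic acid high control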
LXR ag – LXR agonists, Gal4 luciferase reporter, confirmation, counter-screen for hcDAF-12 agonist project, cell-based, luminescence, HEK293, H. contortus campaign | shares compounds with hcDAF12 agonist | HEK293 Gal4-LXR tk-luc reporter, 24 h; normalized: DMSO 0%, positive control 100% | activation, % at 6.8 µM | 3,400 tested, under 10 active | AID 743027, 2013;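 active means mean percent activation of the reporter above a cutoff set as the average over tested compounds plus their standard deviation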
hcDAF12 ag – H. contortus DAF-12 receptor agonists, confirmation, cell-based, luminescence, HEK293, lit1-tk-luc, triplicate; AID 743032, 2013; shares compounds with hcDAF12 agonist; activation, % at 6.8 µM; HEK293 hcDAF-12 lit1-tk-luc reporter; % of Δ7-dafachronic acid response; 3,400 tested, 61% active;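 active means mean activation across triplicate tests above the threshold derived from the earlier primary screen, cut at about 5.5% in these data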;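 further: 0% = DMSO only wells and 100% = 3 µM Δ7-dafachronic acid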
hgDAF12 conf – H. glycines DAF-12 receptor agonists, confirmation, cell-based, luminescence, HEK293, GAL4-LBD fusion; AID 743050, 2013; shares compounds with hgDAF12 agonist; HEK293 GAL4-hgDAF12 luciferase reporter, agonist mode; percent of butyrate response; activation, % at 6.8 µM; 3,300 tested, 80% active;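 active means mean activation over triplicate wells above the hit cutoff derived from the earlier primary screen, cut at about 11% in these data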;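 further: 0% = DMSO low control and 100% = 2 mM sodium butyrate high control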
LXRb DAF12 ctr – LXR agonists, Gal4 luciferase reporter, confirmation, counter-screen for hgDAF-12 agonist project, cell-based, luminescence, HEK293, H. glycines campaign; shares compounds with hgDAF12 agonist; 24 h; activation, % at 6.8 µM; 3,300 tested, under 10 active;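 active means mean activation of the triplicate above a set limit carried over from the primary screen, none filed active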
Active calls of the source: *; x = no result shown.

SMILES	ssDAF-12 act	DAX1 inh-1	hgDAF12 agonist	SMARCA2 activ	DAX1 inh-2	hcDAF12 agonist	LXR ag	hcDAF12 ag	hgDAF12 conf	LXRb DAF12 ctr
C[C@@H]1CN([C@@H](C)CO)C(=O)CCCn2cc(nn2)CO[C@H]1CN(C)C(=O)Nc1ccnc(N2CCOCC2)c1	-1	0	-2	3	x	-1	x	x	x	x
Cc1ccc(C(=O)/C=C2/NC(=O)CS2)cc1	0	1	4	1	2	-1	x	x	x	x
CC(=O)c1ccc2noc(-c3ccc(C)cc3)c2c1	-1	0	3	2	-1	0	x	x	x	x
COCCN(Cc1nc(-c2ccc(-c3ccccc3)cc2)oc1C)C(C)C	1.1*	2	15*	3	-4	10*	1	7.5*	18*	1
O=C(Nc1nccs1)c1sc2ccccc2c1Cl	3.0*	3	18*	6	-1	15*	2	16*	17*	1
O=C(CN1C(=O)CCC1=O)Nc1nc(-c2nc3ccccc3s2)cs1	1.2*	4.5*	16*	-1	1	7.6*	1	4	12*	0
CCC(=O)N1CCN(c2ccc(-n3c(=O)ccc4cnc5ccc(-c6cnc7ccccc7c6)cc5c43)cc2C(F)(F)F)CC1	-2	-1	8	-8	x	-5	x	x	x	x
N/C(=N\OC(=O)c1cc(Br)ccc1Cl)c1ccccn1	3.8*	3.7*	21*	4	2	16*	1	15*	23*	1
O=C(CSc1ccc(-c2ccccn2)nn1)c1ccc(F)cc1	-2	1	5	-2	0	0	x	x	x	x
CC1=CN2C(=N)/C(=C/c3ccc(C)o3)C(=O)N=C2S1	0	4.0*	20*	2	2	15*	1	5	12*	1
CNc1nc(-c2ccc3c(c2)CCN3C(=O)c2ccccc2F)cs1	0	3.9*	23*	6	1	5	x	x	18*	1
COc1cccc2c1C(=O)C=C(C)C2=O	-2	-2	-2	-2	-2	1	x	x	x	x
Cc1ccc(C(=O)Nc2ncc3c(Cl)cccc3n2)cc1	-2	0	-4	-1	-1	1	x	x	x	x
O=C(Nc1ccccc1O)c1c(O)c2c([nH]c1=O)CCCC2	1.5*	3	19*	4	5.0*	8.0*	1	6.9*	16*	1
Nc1nccc(-c2cc(-c3ccc(Cl)cc3Cl)no2)n1	1.9*	2	15*	5	10*	5.7*	x	x	20*	1
CC(C)(C)c1ccc(C(=O)c2c[nH]c(C(=O)NCCCN3CCOCC3)c2)cc1	-1	-1	0	-4	1	-2	x	x	x	x
Brc1ccc(Nc2nc(-c3cccnc3)cs2)cc1	1	2	23*	4	3	8.0*	1	11*	13*	0
Cc1cc(N2CCOCC2)c2c(N)cc(C)c(C)c2n1	-1	0	-1	0	0	-2	x	x	x	x
CCC(C)(C)NC(=O)CN(C(=O)c1snc(C(N)=O)c1N)c1ccc2c(c1)OCO2	0	0	1	0	1	1	x	x	x	x
COc1ccc(C(C)(C)C)cc1NC(=O)c1ccc2c(c1)SC1=NS(=O)(=O)CCN12	-1	-1	-1	2	2	-2	x	x	x	x
O=C(c1ccccc1)c1ccc2c(c1)OCCOCCOCCO2	-1	0	-2	-4	2	0	x	x	x	x
CC1CCCCN1S(=O)(=O)c1coc(C(N)=O)c1 (stereo not given)	-1	0	0	-2	2	-1	x	x	x	x
O=C(NCc1ccco1)C(c1ccco1)N(C(=O)Cn1nnc2ccccc21)c1ccc2c(c1)CCC2 (stereo not given)	-1	-1	-4	1	-1	-2	x	x	x	x
O/N=C/c1ccc(OCc2ccccc2F)c(Cl)c1	0	2	19*	5	2	6.7*	1	5	17*	1
Cc1ccc(NC(=S)NNC(=O)c2nn(C)c(C)c2Cl)cc1	0	3	16*	6	6.5*	3	x	x	10	0
SMILES	ssDAF-12 act	DAX1 inh-1	hgDAF12 agonist	SMARCA2 activ	DAX1 inh-2	hcDAF12 agonist	LXR ag	hcDAF12 ag	hgDAF12 conf	LXRb DAF12 ctr
Cn1c(O)c(N=NC(=O)c2ccco2)c2ccccc21	1.3*	4.2*	19*	5	1	12*	1	14*	22*	1
Cc1cccc(C)c1NC(=O)C1C(c2ccc3c(c2)OCO3)=Nc2ccccc2N1C(=O)c1cccc(C(F)(F)F)c1 (stereo not given)	0	-1	4	-7	x	2	x	x	x	x
Cc1ccc(-c2cc(C(=O)Nc3cccnc3)[nH]n2)c(O)c1C	-1	1	14*	5	5.7*	1	x	x	16*	1
CCc1ccc(NC(=S)NC(=O)CC(C)C)cc1	0	2	15*	2	3	3	x	x	12*	0
Cc1[nH]n(-c2ccccc2)c(=O)c1N=Nc1cccc(C(=O)O)c1	2.2*	3	14*	1	-3	8.9*	1	12*	15*	1
Cc1cc(N/C=C/C(=O)c2ccccc2)ccc1Br	2.8*	3	14*	7	1	9.8*	2	18*	24*	1
N#Cc1cc2ccccc2nc1SCc1ccccn1	4.7*	4.3*	17*	7	2	20*	1	9.2*	16*	1
Cc1ccc(Nc2nc(-c3ccccc3)cs2)nc1	1.9*	3.7*	13*	0	-1	19*	2	17*	23*	1
